From PubChem BioAssay AID485272 (The Scripps Research Institute Molecular Screening Center, 2010) come the findings set out here.

Among all 330,000 compounds or so, about 1,300 (0.39%) were called active.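 The calls were made as follows: active = percent inhibition above a cutoff equal to the mean of all tested compounds plus 3 SD (cut at about 15% in these data); inactive = the rest.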 This excerpt belongs to a sample that is enriched for actives.

Broadly, the inhibition is the change of the read-out against control, counted positive when it falls.

The experiment deals with Protein-arginine deiminase type-4 (Homo sapiens) (UniProt Q9UM07). As to the kind of experiment: protein arginine deiminase 4 enzyme blockade – biochemical, fluorescence polarization, 1536-well format, primary screen (AID 485272).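 Also: 0% = PAD4 with RCA probe and DMSO and 100% = probe without PAD4.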 The settings on record: recombinant PAD4, RCA probe fluorescence polarization; at 6.36 µM; active compounds read high. (In general: Polarisation of emitted light reports the rotation of a fluorescent probe.)
Protein-arginine deiminase type-4 (Homo sapiens), sequence (Q9UM07 whole entry, looked up): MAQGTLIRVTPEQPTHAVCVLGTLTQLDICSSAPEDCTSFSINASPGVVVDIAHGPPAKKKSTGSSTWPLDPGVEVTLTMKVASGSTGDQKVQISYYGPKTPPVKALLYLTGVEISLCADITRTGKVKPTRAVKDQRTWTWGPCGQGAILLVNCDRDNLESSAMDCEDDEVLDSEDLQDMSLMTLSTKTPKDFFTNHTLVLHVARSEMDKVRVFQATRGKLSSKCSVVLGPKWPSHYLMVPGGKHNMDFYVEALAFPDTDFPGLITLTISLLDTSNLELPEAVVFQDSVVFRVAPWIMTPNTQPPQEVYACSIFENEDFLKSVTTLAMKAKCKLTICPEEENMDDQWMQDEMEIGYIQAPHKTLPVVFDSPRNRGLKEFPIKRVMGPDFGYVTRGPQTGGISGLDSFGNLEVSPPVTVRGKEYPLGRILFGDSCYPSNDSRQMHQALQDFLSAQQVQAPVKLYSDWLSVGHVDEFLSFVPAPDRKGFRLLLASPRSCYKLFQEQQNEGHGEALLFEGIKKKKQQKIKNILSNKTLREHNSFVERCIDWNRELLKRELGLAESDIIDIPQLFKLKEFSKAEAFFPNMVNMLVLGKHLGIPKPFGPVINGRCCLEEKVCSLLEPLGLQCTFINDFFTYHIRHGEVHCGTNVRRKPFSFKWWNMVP
In the case of `COc1ccc(C(=O)Nc2ccc(C(=O)NCC3CCCO3)cc2)c(OC)c1OC` (centres undefined), the inhibition was 2.07% (inactive).

Turning to `CC(=O)N(c1ccc2oc(=O)sc2c1)S(=O)(=O)c1ccc(C)cc1`, the inhibition is 19.6% (active).

As to `COc1cc(C(=O)N2C(=O)c3cccc(N)c3C2=O)cc(OC)c1OC`, the inhibition is -3.66% (inactive).

With `CCOc1ccc(N2CC(C(=O)NCCN3C(=O)S/C(=C\c4cccnc4)C3=O)CC2=O)cc1` (centres undefined), the inhibition is -4.16% (inactive).

As for `CC(C)C(=O)NC(=S)Nc1ccccc1F`, the inhibition was 5.01% (inactive).

With `CC(=O)Oc1cccc(N2C(=O)CC(Nc3ccc(N4CCOCC4)cc3)C2=O)c1` (centres undefined), the inhibition was 37.4% (active).

Turning to `Cc1ccc(-c2cc(C(=O)NCc3cn(C)nc3C)c3cc(Br)ccc3n2)cc1`, the inhibition is 2.48% (inactive).

Consider `Cc1ccc(NC(=O)C(C)c2cccc(C(=O)c3ccccc3)c2)cc1` (centres undefined), for which the inhibition was 1.32% (inactive).

Consider `Cc1nn(CC2CC2)c(=O)n1N(C)c1ncc(C(F)(F)F)cc1Cl`, for which the inhibition is 0.5% (inactive).

Consider `N/C(=N\OC(=O)CC1CCCCC1)c1ccccc1`, for which the inhibition is -1.21% (inactive).

`COc1ccc(S(=O)(=O)N2CCOCC2)cc1NC(=O)CSc1nnc(NC2CC2)s1`: the inhibition is -2.8% (inactive).

On to `Oc1ccc(-c2[nH]ncc2-c2nc3ccccc3s2)c(O)c1`, for which the inhibition is 3.22% (inactive).

`Oc1ccc(/C=N/N(Cc2ccccc2)c2ccccc2)cc1`: the inhibition was 2.9% (inactive).

Turning to `COC(=O)c1c(C)oc2ccc(N(C(=O)Oc3ccccc3)S(=O)(=O)c3ccccc3)cc12`, the inhibition is -4.57% (inactive).

As to `COC(=O)c1cc(S(=O)(=O)N2CCN(c3cc(C)ccc3C)CC2)c[nH]1`, the inhibition is -1.18% (inactive).

For `Cc1nn(-c2ccccc2)c2c1C(c1ccc(F)cc1)C(C#N)=C(N)O2` (centres undefined), the inhibition was -1.5% (inactive).

With `CC(C)CNC(=O)C(=O)Nc1ccc(N(C)C)cc1`, the inhibition was -0.08% (inactive).

Turning to `CO[C@H]1[C@@H]2C=CO[C@@H](O[C@H]3O[C@@H](CO)[C@H](O)[C@@H](O)[C@@H]3O)[C@@H]2[C@@]2(CO)O[C@@H]12`, the inhibition is 1.64% (inactive).

As for `Cc1nc2ccccc2nc(C)c1=NOCc1ccc(Cl)cc1Cl`, the inhibition is -3.19% (inactive).

`CCCCN(C)CCNC(=O)CSCc1ccc(C)cc1`: the inhibition was -2.21% (inactive).

Consider `CC(C)Oc1ccc(S(=O)(=O)N2CCOCC2)cc1NC(=O)C1CSC2(C)CCC(=O)N12` (centres undefined), for which the inhibition is -1.2% (inactive).

For the compound `CCOC(=O)c1cc(NC(=O)SCC(=O)O)c(C)nc1C`, the inhibition is 2.33% (inactive).

Turning to `COc1ccc(OC)c(CNC(=O)C2CCCN(c3nc4ccccc4o3)C2)c1` (centres undefined), the inhibition was 0.33% (inactive).

`COc1ncnc2c1N=C1CC(C)(C)CC(N)=C1S2`: the inhibition is 16.7% (active).

As to `CC(C)(C)NC(=O)/C(=C/c1cccnc1)NC(=O)c1ccco1`, the inhibition is 0.75% (inactive).

Regarding `CCOc1ccc(S(=O)(=O)N2CCC(C(=O)NCc3ccccn3)CC2)cc1Cl`, the inhibition was -2.62% (inactive).

On to `COCCCNC(=S)N1CCCC(c2nc3cc(C)c(C)cc3[nH]2)C1` (centres undefined), for which the inhibition was -0.08% (inactive).

As for `C=CCN1C2CCCC1CC(NC(=S)Nc1cccc(OC)c1)C2` (centres undefined), the inhibition was 3.98% (inactive).

On to `Clc1ccc(CSc2nnc3c(n2)[nH]c2ccccc23)cc1`, for which the inhibition was -2.24% (inactive).

On to `COCCOC(=O)c1sc(=S)n(CCOC)c1N`, for which the inhibition is 40.9% (active).

`CC(=O)C(C)n1cnc2scc(-c3ccc(C)cc3)c2c1=O` (centres undefined): the inhibition is -5.08% (inactive).

On to `CCOc1cc2c(cc1OCC)C(C(=O)O)C(c1ccc(OC)c(O)c1)N(C)C2=O` (centres undefined), for which the inhibition was -1.73% (inactive).

In the case of `COc1ccc(CCn2ccc(O)c(Cc3ccc(Cl)cc3Cl)c2=O)cc1OC`, the inhibition is 2.71% (inactive).

On to `COC(=O)c1ccc(NC(=O)CSc2nncn2-c2cccnc2)cc1`, for which the inhibition was 6.18% (inactive).

`COc1ccc(S(=O)(=O)N2CCCCCC2)cc1C(=O)OCC(=O)Nc1cc(C)on1`: the inhibition is -6.43% (inactive).

As for `CC(=O)Oc1ccccc1C(=O)Nc1ncc([N+](=O)[O-])s1`, the inhibition is 21.3% (active).

For the compound `COc1cc(OC)cc(C(=O)Nc2ccc(-c3nc4ccccc4o3)c(O)c2)c1`, the inhibition was -9.35% (inactive).

For `CC(C)C(NC(=O)c1ccc(Cl)cc1)C(=O)O` (centres undefined), the inhibition was 33.2% (active).

For the compound `Cn1c(SCC(=O)Nc2nccs2)nnc1-c1cccnc1`, the inhibition is 0.78% (inactive).

Consider `COc1cc(C(=O)NCc2ccc3c(c2)cc(C)n3C)cc(OC)c1OC`, for which the inhibition is 26.2% (active).

As for `COc1ccc(C2(O)C(=O)Nc3ccccc32)cc1` (centres undefined), the inhibition is 0.37% (inactive).

For the compound `Cc1cccc(CN2CCN(Cc3cnn(-c4ccccc4F)c3)CC2CCO)n1` (centres undefined), the inhibition is 8.78% (inactive).

For `C[N+](C)(C)CCOP(=O)([O-])OC[C@H](O)CO`, the inhibition is 0.71% (inactive).

On to `COc1ccc(-c2cc(C(=O)NCCCN3CCOCC3)no2)cc1`, for which the inhibition was -1.77% (inactive).

Regarding `C=CCNC(=O)c1ccccc1NC(=O)c1ccc(Cl)c(S(=O)(=O)Nc2cccc(C)c2C)c1`, the inhibition is 2.11% (inactive).

Consider `CCCc1c(C)nc2c(Br)cccc2c1Cl`, for which the inhibition is 2.17% (inactive).

On to `COc1cccc(NC(=O)C2c3cc(OC)c(OC)cc3C(=O)N(C)C2c2cccnc2)c1` (centres undefined), for which the inhibition was 69.3% (active).

On to `CC(=O)Oc1ccc(N(C(C)=O)S(=O)(=O)c2ccc3ccccc3c2)cc1Br`, for which the inhibition was -0.04% (inactive).

On to `COc1cc(/C=C2/C(=O)NN(c3cccc(Cl)c3)C2=O)cc(Br)c1O`, for which the inhibition was -6.98% (inactive).

Take `CC(C)CC(=O)N1CCC(O)(CS(=O)(=O)Cc2ccccc2)CC1`: the inhibition was -3.05% (inactive).

`CS(=O)(=O)N(CC(=O)N1CCN(c2ccc(F)cc2)CC1)C1CCCCC1`: the inhibition is -2.55% (inactive).

In the case of `Cc1[nH][nH]c(=O)c1C(c1ccc(-c2ccc(Cl)cc2)o1)c1c(C)[nH][nH]c1=O`, the inhibition was 20.2% (active).

Regarding `Cn1c(=O)cc(OCC(=O)N2CCN(c3ccccc3F)CC2)c2ccccc21`, the inhibition is -3.43% (inactive).

`COc1ccc(N2CC(C(=O)NCCN3C(=O)S/C(=C\c4cccnc4)C3=O)CC2=O)c(OC)c1` (centres undefined): the inhibition is 101% (active).

For the compound `CC(=O)c1cccc(-n2nnnc2SCC(=O)NNC(=O)C2CCCCC2)c1`, the inhibition was 0.09% (inactive).

Regarding `O=S(=O)(Cc1nnnn1-c1ccc(Br)cc1)c1ccc(F)cc1`, the inhibition was -0.08% (inactive).

On to `O=C(N/C(=C\c1ccc([N+](=O)[O-])cc1)C(=O)N1CCCCC1)c1ccco1`, for which the inhibition was 2.37% (inactive).

On to `CS/C(=C\C(=O)c1ccco1)Nc1ccccc1Cl`, for which the inhibition is 0.03% (inactive).

Take `CC1(C)N=C(c2ccccn2)C(C)(C)N1O`: the inhibition is -1.6% (inactive).
